Each structure is given as a SMILES string. The campaign covered roughly 2,100 compounds. About 1,100 (52%) were called active. Inconclusive results (about 27%) are left out. Calls follow the shape of the dose curve; as a rule, active = well fitted inhibition curve with a large enough effect; inconclusive = small, poorly fitted or top-dose-only effect; inactive = no such curve, though single readings can be large or run the other way. The set was probably picked from earlier hits. Some of the results follow.

This passage reports max response and Potency results from PubChem BioAssay AID651813 (National Center for Advancing Translational Sciences (NCATS), 2012).
Potency is read from the fitted curve at half-maximal effect.

DNA dC->dU-editing enzyme APOBEC-3G (Homo sapiens), sequence (Q9HC16 whole entry, looked up): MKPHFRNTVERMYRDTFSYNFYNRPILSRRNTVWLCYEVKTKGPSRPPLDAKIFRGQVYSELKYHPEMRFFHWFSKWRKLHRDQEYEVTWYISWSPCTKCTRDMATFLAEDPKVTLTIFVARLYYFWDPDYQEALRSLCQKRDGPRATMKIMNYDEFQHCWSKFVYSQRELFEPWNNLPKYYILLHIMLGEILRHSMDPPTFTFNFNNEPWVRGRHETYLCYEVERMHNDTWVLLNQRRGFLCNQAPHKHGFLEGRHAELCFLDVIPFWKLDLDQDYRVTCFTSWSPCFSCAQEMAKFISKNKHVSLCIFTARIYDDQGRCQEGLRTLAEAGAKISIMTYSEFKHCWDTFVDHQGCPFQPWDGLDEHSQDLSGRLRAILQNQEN

This assay deals with DNA dC->dU-editing enzyme APOBEC-3G (Homo sapiens) (UniProt Q9HC16). Briefly: qHTS for inhibitors of Vif-A3G interactions: Cherry picks counterscreen.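 Also: hits raise yellow fluorescence by blocking Vif-driven A3G-eYFP degradation; nearly all actives have a fitted effect of over 70% in size.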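 As to max response: max response given as percent of control signal.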 The conditions noted are these: HeLa A3G-eYFP + Vif (tagged APOBEC3G with the HIV-1 protein that degrades it), eYFP fluorescence, 24 h. The procedure, abridged:
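Readout is eYFP fluorescence (488 nm excitation, 500-530 nm emission) measured on Acumen Explorer after 24 h compound exposure, several concentrations, at 37 deg C. Cells: HeLa stably co-expressing Vif and C-terminally eYFP-tagged A3G; MG132 positive control.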
(Quantitative high-throughput screening tests each substance at several concentrations.)
As to `N#C/C=C/N1CCN(C(=O)c2ccco2)CC1`, the max response is -14.7% (inactive).
Turning to `COc1ccc(OC)c(NC(=O)c2sc3nc(Cc4ccccc4)cc(C(F)(F)F)c3c2N)c1`, the Potency is 3.66 µM (active).
With `Cc1ccc(/C=C/c2ccc(N(C)C)cc2)[n+](C)c1`, the Potency is 17.7 µM (active).
On to `CCCN1C(=O)S/C(=C/c2ccc(N3CCOCC3)o2)C1=O`, for which the max response was 50.5% (inactive).
As for `CN(C)c1ccc(/C=C/c2ccnc3ccc(Br)cc23)cc1`, the Potency is 2.06 µM (active).
On the same count and under the same terms, with `CC(C)(C)n1ncc2c(=O)n(CC(=O)NCc3ccc(F)cc3)cnc21` the figure was 7.9 µM (active).
Still for that read-out and setting: then `O=C(CN1C(=O)CSc2ncccc21)Nc1cccc(Cl)c1`, with 23.1 µM (active); and `CCCN1CCc2c(sc(NC(=O)c3ccc(S(=O)(=O)N(C)c4ccccc4)cc3)c2C(=O)NC)C1`, with 18.4 µM (active); and `Cc1ccc2nc(/C(C#N)=C/c3ccc(-c4ccc(C(=O)OC(C)C)cc4)o3)[nH]c2c1`, with 3.66 µM (active).
Turning to `Cc1cccc(C(=O)Nc2nnc(C3=COCCO3)o2)c1`, the max response is -1.82% (inactive).
With `CCC(=O)Nc1nc2ccc(NC(=O)c3cc(OC)c(OC)c(OC)c3)cc2s1`, the max response is -0.685% (inactive).
Consider `CC(=O)Nc1sc(/C(C#N)=C/c2ccc(Cl)c(Cl)c2)nc1-c1ccc(C)cc1`, for which the Potency is 0.731 µM (active).
With `CCC(=O)Nc1nonc1-c1nc2ccccc2n1Cc1ccccc1`, the Potency is 14 µM (active).
On to `CC(/C=N/NC(=O)c1cc(-c2ccc3ccccc3c2)n[nH]1)=C\c1ccco1`, for which the Potency was 14 µM (active).
As to `COc1cc(OC)c(/C=C/c2ccc3ccccc3[n+]2C)c(OC)c1`, the Potency is 20.6 µM (active).
Still for that read-out and setting: with `COC(=O)c1ccc(NC(=O)CC2Nc3cc(C)c(C)cc3NC2=O)cc1` (stereo unspecified) the figure was 20.6 µM (active); with `CN(C)c1ccc(/C=C/c2nccc3ccccc23)cc1`, 13 µM (active); with `NC(=O)c1c(NC(=O)c2ccccc2)sc2c1CCN(Cc1ccccc1)C2`, 15.8 µM (active).
On to `COc1ccc2c(c1)c1nc3ccccc3nc1n2CC(=O)OC(C)C`, for which the max response was -18.3% (inactive).
For the compound `COc1cccc(/C=N/NC(=O)c2cc3c(OC)c(OC)ccc3[nH]2)c1OC`, the Potency is 7.9 µM (active).
As for `O=C(N/N=C/c1ccco1)c1cc(-c2ccncc2)nc2ccccc12`, the Potency was 11.2 µM (active).
`O=[N+]([O-])c1ccc(N2CCN(Cc3ccccc3)CC2)c2c1no[n+]2[O-]`: the Potency is 12.5 µM (active).
The same measure, in the same setting: with `Cc1cc2nc3s/c(=C/c4ccc(-c5ccccc5C(=O)O)o4)c(=O)n3c2cc1C` the figure was 23.1 µM (active); with `N#C/C(=C\c1ccc(N2CCCCC2)o1)C(N)=O`, 15.8 µM (active); with `O=[N+]([O-])c1ccc(/C=N/Nc2ccc3ccccc3c2)o1`, 4.98 µM (active).
As for `CC(=O)c1cccc(NC(=S)N2c3ccccc3CC2C)c1` (stereo unspecified), the max response is 10.2% (inactive).
With `O=[N+]([O-])c1ccccc1SNc1ccccc1`, the max response is -7.81% (inactive).
For `CC(CC(=O)Nc1ccc2c(c1)c(=O)n(C)n2-c1ccccc1)c1ccccc1` (stereo unspecified), the Potency is 3.96 µM (active).
Turning to `CCN(CC)c1ccc(/C=C/c2ccnc3ccccc23)cc1`, the Potency is 14.6 µM (active).
Same read-out and setting: then `CC(=O)/C(N=Nc1cc(C)ccc1O)=C(\C)O`, with 20.6 µM (active); and `N=c1n(CC(=O)c2ccc([N+](=O)[O-])cc2)c2ccccc2n1Cc1ccccc1`, with 20.6 µM (active).
Turning to `CCCCN1C(=O)/C(=C/C=C2/CC(C)(C)CN2C)SC1=S`, the max response was 54.7% (inactive).
Turning to `COc1ccc(-c2cc3ccccc3oc2=O)cc1NC(=S)NC(=O)c1ccc2c(c1)OCCO2`, the max response is -2.77% (inactive).
On to `COc1cccc(C(=O)Nc2sc3c(c2C#N)CCN(C(C)=O)C3)c1`, for which the Potency is 3.96 µM (active).
Same read-out and setting: with `C=C(C(=O)c1ccccc1)C(C)C(=C)C(=O)c1ccccc1` the figure was 8.86 µM (active); with `COc1cccc(/C(O)=C/c2nc3ccc(C(=O)NCCc4cccc(C)c4)cc3[nH]c2=O)c1`, 13 µM (active); with `N#Cc1cccc(NC(=O)CSc2ccc3c4c(cccc24)C(=O)c2ccccc2-3)c1`, 4.61 µM (active).
On the same count and under the same terms, with `O=C1S/C(=C/c2ccc(N3CCOCC3)o2)C(=O)N1Cc1ccc(F)cc1` the figure was 7.04 µM (active); with `O=C(O)CCCN1C(=O)/C(=C\C(Cl)=C\c2ccccc2)SC1=S`, 5.59 µM (active).
Still for that read-out and setting: with `CCN(CC)C(=O)c1sc2nc(-c3cccs3)cc(-c3ccc(Cl)cc3)c2c1N` the figure was 15.8 µM (active); with `Cc1noc(C)c1COc1ccc(C(=O)NNC(=O)c2ccccc2F)cc1`, 8.86 µM (active); with `Fc1ccc2nc3[nH]c4ccccc4c3nc2c1`, 0.396 µM (active).
Regarding `CCN(CC)C(=O)Cn1c(=O)n(-c2ccccc2)c(=O)c2c3c(sc21)CCC3`, the max response is -20.5% (inactive).
Consider `S=c1[nH]cnc2sc(-c3ccccc3)cc12`, for which the max response is 1.89% (inactive).
For `CCN(CC(=O)Nc1ccccc1-c1ccccc1)Cc1nc2ccccc2c(=O)[nH]1`, the Potency was 12.5 µM (active).
For `COc1ccccc1CNC(=O)c1ccc2nc3[nH]c4ccccc4c3nc2c1`, the max response is 6.47% (inactive).
On to `COc1cc(/C=C2\C(=N)N3N=CSC3=NC2=O)cc(Br)c1OC(=O)c1ccco1`, for which the max response is 43.8% (inactive).
As for `CC(C)COc1ccc(C(=O)N/C(=C/c2cccc([N+](=O)[O-])c2)C(=O)O)cc1`, the max response is 13.2% (inactive).
As to `CN(C)c1ccc(/C=C/c2ccnc3cc(Cl)ccc23)cc1`, the Potency is 8.2 µM (active).
Same read-out and setting: with `Nc1c(C(=O)N/N=C/c2ccccc2Cl)oc2nc(-c3ccccc3)cc(-c3ccco3)c12` the figure was 2.91 µM (active); with `COCCOC(=O)c1[nH]c2c(c1C)C(=O)CC(c1ccccc1)C2` (stereo unspecified), 0.994 µM (active).
On the same count and under the same terms, with `Cc1c(C(=O)Nc2cccnc2)oc2ccc(Br)cc12` the figure was 12.5 µM (active).
For the compound `COc1ccc2c(c1)c1nc3ccccc3nc1n2Cc1ccc(OC)c(OC)c1`, the Potency is 25.9 µM (active).
Still for that read-out and setting: then `CCCN1CCc2c(sc(NC(=O)c3ccc(S(=O)(=O)N4CCN(C(=O)OCC)CC4)cc3)c2C(N)=O)C1`, with 23.1 µM (active).
On to `CCc1ccc(C2=NN(S(C)(=O)=O)C(c3cccs3)C2)cc1` (stereo unspecified), for which the Potency is 14 µM (active).
Take `CC[n+]1c(C=C2C=C(C)OC(C)=C2)sc2ccccc21`: the Potency was 4.11 µM (active).
